# Measured values taken from PMC7819943, “Rice protein-binding microarrays: a tool to detect cis-acting elements near promoter regions in rice”.
# Over roughly 68,000 sequences, “fluorescence intensity (a.u.)” has its median near 9,100; the highest 2% begin near 16,000. The sample as a whole holds a higher share of the highest values than the screen did.
# Target: OsWRKY34 (Oryza sativa, UniProt Q0JBA9 1-250)
# Assay: protein-binding microarray (RPBM); PBS, 2% BSA, 51.3 ng/ul salmon testes DNA, 50 uM zinc acetate, 200 nM TF, 25 C, 1 h; high values mean tight binding
# Details: protein: recombinant; tags: N-terminal polyhistidine and DsRed monomer fusion (pET32a); label: CyDye5-dUTP incorporated in the synthesized complementary strand; 3' TTTTT single-stranded linker to array surface; dsDNA, one strand shown
# In short: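 A custom Agilent array was converted to double-stranded form by primer extension with Cy5-dUTP and blocked with 2% BSA. Protein at 200 nM in PBS with 2% BSA, salmon testes DNA and 50 µM zinc acetate was applied for 1 h at 25 °C, followed by washing. The proteins were polyhistidine–DsRed N-terminal fusions of transcription factors, expressed in E. coli BL21-CodonPlus and Ni–NTA-purified. The binding signal is per-feature fluorescence intensity (arbitrary units) from an Axon 4000B scanner.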
# Chain of OsWRKY34 (Q0JBA9 entry or part of it): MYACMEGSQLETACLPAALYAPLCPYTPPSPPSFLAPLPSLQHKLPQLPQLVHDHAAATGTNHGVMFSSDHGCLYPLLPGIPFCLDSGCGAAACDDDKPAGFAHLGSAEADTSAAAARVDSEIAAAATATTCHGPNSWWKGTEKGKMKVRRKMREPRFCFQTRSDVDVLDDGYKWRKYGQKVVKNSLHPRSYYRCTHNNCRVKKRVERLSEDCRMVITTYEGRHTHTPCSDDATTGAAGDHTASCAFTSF
row,Sequence,binding signal
1,AACATCTGCCTGCTCACTAAAATGATCTACCGGCTTTTTTCGGAGTCACCTAGTGCAG,8620 fluorescence intensity (a.u.)
2,CGGAGATCTTCAGAAACGAGTTATTTTTCCTCGCAAAACGCGGAGTCACCTAGTGCAG,8690 fluorescence intensity (a.u.)
3,TCATCATGTGACCGACCACCGCATCCTCAGTTGACCCAGTCGGAGTCACCTAGTGCAG,8640 fluorescence intensity (a.u.)
4,TGAAGCATGTGGTGGGCATTTTCGTCTTTCTCGAATTCATCGGAGTCACCTAGTGCAG,9980 fluorescence intensity (a.u.)
5,CACCCACCAAGTACTCTTTTTACTTTTACCACAGCGCATACGGAGTCACCTAGTGCAG,9050 fluorescence intensity (a.u.)
6,AACTTTACAATTTTTTTATGTCATCCATGTCACATGTTTTCGGAGTCACCTAGTGCAG,9030 fluorescence intensity (a.u.)
7,ATTTGCATGACATATATCATTACTACATTATTTTATATAGCGGAGTCACCTAGTGCAG,8930 fluorescence intensity (a.u.)
8,TCCCCTCTCTGTTGTCATCGTCTTCCTTTCCTTTCCTTTCCGGAGTCACCTAGTGCAG,8230 fluorescence intensity (a.u.)
9,TGCAGGCTTCCACCGCCCGCCTGTCATTGTCGCCCACTGCCGGAGTCACCTAGTGCAG,8760 fluorescence intensity (a.u.)
10,GGTCTATGTCTCTCTGATTATTTCTTTTACTAATTGTTTGCGGAGTCACCTAGTGCAG,9060 fluorescence intensity (a.u.)
11,ACCTACTTTTCGTCCCTTAATTCTGTGGCTATGTTCAAATCGGAGTCACCTAGTGCAG,12700 fluorescence intensity (a.u.)
12,ATTTGATCCTCTTTTTTCAACTTTGCTTATTTGACCCTTCCGGAGTCACCTAGTGCAG,11100 fluorescence intensity (a.u.)
13,CGTTGACTTTTTAGTACATGTTTGACCATTCGTCTTATTCCGGAGTCACCTAGTGCAG,36100 fluorescence intensity (a.u.)
14,ATTTTCTTTAAGAGATGTTCTTGTCTGTTGTCAGGTTTGTCGGAGTCACCTAGTGCAG,9670 fluorescence intensity (a.u.)
15,ATCCTCTCCCGCACCAGCTATAAACCGCCACACGCCCTCGCGGAGTCACCTAGTGCAG,8650 fluorescence intensity (a.u.)
16,CGTTGACTTTTTTAAATATGTTTGACCGTTTATGTTATTTCGGAGTCACCTAGTGCAG,44100 fluorescence intensity (a.u.)
17,CGCGCGGTCGAGGAGGGTGGGGCCGCCGCGCTCACCTCCGCGGAGTCACCTAGTGCAG,8480 fluorescence intensity (a.u.)
18,TATGGTATTTGGGTTAAAGAACGAAAATCGAACTCGCTGTCGGAGTCACCTAGTGCAG,8160 fluorescence intensity (a.u.)
19,AATGGTTTGGTTGTTGTTTTTTTTAAAAAAAACTTTCAGGCGGAGTCACCTAGTGCAG,8170 fluorescence intensity (a.u.)
20,CCCTCCGTTTCAAAATGTTTGACACCGTTGACTTTTTAATCGGAGTCACCTAGTGCAG,14900 fluorescence intensity (a.u.)
21,TGTTTGACGCCGTTGACTTTTTAACACATGTTTGACCGTTCGGAGTCACCTAGTGCAG,41700 fluorescence intensity (a.u.)

row,Sequence,binding signal
1,ATTTCTAAATATTTGACGTCGTTGACTTTTTTAAACATGTCGGAGTCACCTAGTGCAG,26800 fluorescence intensity (a.u.)
2,AATCTCCATCTTCTTGCTCGTACAACGTAAATACTCGTCTCGGAGTCACCTAGTGCAG,8830 fluorescence intensity (a.u.)
3,TGGTTTGCGGTGGTGCGCGCGCGGCTTCTTCTCGGGGTGGCGGAGTCACCTAGTGCAG,9070 fluorescence intensity (a.u.)
4,TTTCTTGGTTCCTGTGTCTAAGCCAGCTGTAAACTTACAACGGAGTCACCTAGTGCAG,8450 fluorescence intensity (a.u.)
5,CCCAAAGTATTGATCGTTTTTGTTTATCATTTTGCTGGATCGGAGTCACCTAGTGCAG,10300 fluorescence intensity (a.u.)
6,TAGTTTTCTCAGGTGTTTGGGAATTGGTTGGTGAAGATGACGGAGTCACCTAGTGCAG,9450 fluorescence intensity (a.u.)
7,GGGATCTGAGGCGCGTTTCTTAATTTGCCTTCTCTTTGAGCGGAGTCACCTAGTGCAG,9220 fluorescence intensity (a.u.)
8,GTTGACGTCTCCCAAGTGCCACACCCGCCGCCACGTCACTCGGAGTCACCTAGTGCAG,8880 fluorescence intensity (a.u.)
9,TGTGGGTGGGGTTATTTTTTCTTCGTTTTCCTATTTACGACGGAGTCACCTAGTGCAG,15700 fluorescence intensity (a.u.)
10,TTTGTACCCGTTTTCTACTTTTTTTGTTTCATATTATTAACGGAGTCACCTAGTGCAG,10900 fluorescence intensity (a.u.)
11,ACGACGAGGTCGCTTTTTTCTTGTTGGGCTGGGCTGGGATCGGAGTCACCTAGTGCAG,21800 fluorescence intensity (a.u.)
12,ATCTTTTTGTTGTCTTTGAATTCAGTCTGTTTTTCTCATTCGGAGTCACCTAGTGCAG,17900 fluorescence intensity (a.u.)
13,ATCTTCGGTGTACTATTGGGTCATGATTTGACCCATCTAACGGAGTCACCTAGTGCAG,24900 fluorescence intensity (a.u.)
14,CTGTATTTGACTGTTACTGCTTTTGGATTTTGTTTCATTTCGGAGTCACCTAGTGCAG,10800 fluorescence intensity (a.u.)
15,TTTTTTGTTTTTTCTTTGAATTCTTTCCTTACGATTTTTGCGGAGTCACCTAGTGCAG,13400 fluorescence intensity (a.u.)
16,GCCAATTTTTTCTCCTCACATCTATTTTACCCTATTATTCCGGAGTCACCTAGTGCAG,8390 fluorescence intensity (a.u.)
17,TAATACTCCTACTATGGACTTGTTCTCCGTGTTGCTTATTCGGAGTCACCTAGTGCAG,10200 fluorescence intensity (a.u.)
18,CTTTCATATATGTGTGTGCTATGATTTGTTTTCTTCCTCACGGAGTCACCTAGTGCAG,11900 fluorescence intensity (a.u.)
19,TTTTCTTTCTTTTTCTTTTTTTTTATCGTTTTGTTCTTCTCGGAGTCACCTAGTGCAG,10500 fluorescence intensity (a.u.)
20,GAGGGGAGGGGTTTGGTTTGCTTGGACACTTTGGTTTGGTCGGAGTCACCTAGTGCAG,20100 fluorescence intensity (a.u.)
21,TATATTGTCTGTTTTCTCTTGAATCTTTCCTATCCAGTAGCGGAGTCACCTAGTGCAG,8490 fluorescence intensity (a.u.)

row,Sequence,binding signal
1,TCCGTATTTTAATGTATGACGCCGTTGACTTTTTATCCAACGGAGTCACCTAGTGCAG,21400 fluorescence intensity (a.u.)
2,GATCTTGTGCACCTTACAAATTACATTGCCGACCATAAAACGGAGTCACCTAGTGCAG,9320 fluorescence intensity (a.u.)
3,TCGTTTGATGCGATTTCGGCGGCGATCACCACCACCACCACGGAGTCACCTAGTGCAG,8160 fluorescence intensity (a.u.)
4,TCTCTCTCTCTCTCCTCTGCATCCGCGCGCATTGCTCGATCGGAGTCACCTAGTGCAG,9000 fluorescence intensity (a.u.)
5,CGCCTCCGGCCTCCTCACGCACTGCCGCACCACGTCGCACCGGAGTCACCTAGTGCAG,9020 fluorescence intensity (a.u.)
6,TTTGACCAACCGAAACTCGACGGCCCACCCACCAACCACCCGGAGTCACCTAGTGCAG,9420 fluorescence intensity (a.u.)
7,GGCCCACCGTCGCACTCGCGCCTTCCGCTGCTCCGTTGCCCGGAGTCACCTAGTGCAG,8880 fluorescence intensity (a.u.)
8,AGTTAAAACCGCTACTCCACTCCTCCCATTGCATAATTTTCGGAGTCACCTAGTGCAG,9400 fluorescence intensity (a.u.)
9,TTCCCTCCATATTTTAATGTATGACGCCGTTGACTTTTTACGGAGTCACCTAGTGCAG,17700 fluorescence intensity (a.u.)
10,GGGGTTTGCTATTCTGGCTCTCTATTAAGCTCATAAAAAACGGAGTCACCTAGTGCAG,23500 fluorescence intensity (a.u.)
11,AACACCACGCCGCGCGCTCCACGGCAACGCAACGCAGGAACGGAGTCACCTAGTGCAG,8720 fluorescence intensity (a.u.)
12,ATCCCGGCCTGCTCTTGCGCTTTGACTTTTTGTAGAGTTTCGGAGTCACCTAGTGCAG,18200 fluorescence intensity (a.u.)
13,CAAGTTATTGACTTTTGGTCATGATGTTACTATTCATCTTCGGAGTCACCTAGTGCAG,9120 fluorescence intensity (a.u.)
14,TGTTTGACCGTTCGTCTTATTAAAATTTTTTTGTGAAATACGGAGTCACCTAGTGCAG,8610 fluorescence intensity (a.u.)
15,GCAAGATCTCCATGATGCGACAGCTCTACCGTTACAATTACGGAGTCACCTAGTGCAG,8100 fluorescence intensity (a.u.)
16,CCTCCATTCTTCAGTTTTAATGCATCCTCTTCATCACTTCCGGAGTCACCTAGTGCAG,11800 fluorescence intensity (a.u.)
17,GGGAAAGTGGTTGGCGGATATTCTTGTTTTCTTTTTTTGTCGGAGTCACCTAGTGCAG,12500 fluorescence intensity (a.u.)
18,ATATTTGACGCCGTTGACTTTTTTAAACATATTTAACTGTCGGAGTCACCTAGTGCAG,14600 fluorescence intensity (a.u.)
19,GCTACTATCAAGTCATAAGCTTACTACCAAGTTATAGCACCGGAGTCACCTAGTGCAG,8320 fluorescence intensity (a.u.)
20,TGTGGATGATGGTATTTTTTTTCCTTTTTCCTAGTTACGACGGAGTCACCTAGTGCAG,9100 fluorescence intensity (a.u.)
21,ACGCGGGGATGGATGATGGTGGTGGCGGCGAGGGGATGATCGGAGTCACCTAGTGCAG,9170 fluorescence intensity (a.u.)

row,Sequence,binding signal
1,ACTTTTTAAATATGTTTGACCGTTCGTCTTATTCAAAAACCGGAGTCACCTAGTGCAG,9990 fluorescence intensity (a.u.)
2,GTCATCTTTGTTTGAGTCGGTTTTTAATTTTGTTTGCTTTCGGAGTCACCTAGTGCAG,17700 fluorescence intensity (a.u.)
3,TTTAAGTTTGTTTGGTTGTGGGTTATAGGCTCTATTTCAACGGAGTCACCTAGTGCAG,12000 fluorescence intensity (a.u.)
4,GCCTCCGCCGCCGCCGCCGCCCGCCGGCCATCTCCGTCGACGGAGTCACCTAGTGCAG,13900 fluorescence intensity (a.u.)
5,CTTCTTAGCTTCCGTGTCATGTTTCTTTTTGTTATCTTTTCGGAGTCACCTAGTGCAG,10800 fluorescence intensity (a.u.)
6,GCGAGGTCGGGGAGGTGGGTGCACAGTGCCCTGCGAGATGCGGAGTCACCTAGTGCAG,8120 fluorescence intensity (a.u.)
7,TAGGGTTTGGTTGGGTTTTTGGGTGTTTTCAGACGGAGAGCGGAGTCACCTAGTGCAG,12800 fluorescence intensity (a.u.)
8,ATACTAGTCCATTCGAGTTGAAACGTTCAGTGAACAGCTACGGAGTCACCTAGTGCAG,8030 fluorescence intensity (a.u.)
9,AACTCTTTCTGCCCACTTCCTCAACCCATGCTTATCTACCCGGAGTCACCTAGTGCAG,8240 fluorescence intensity (a.u.)
10,TGTGAGTAGTTTGTGGTTGGGAGTGTAACGGGTGGGGTGGCGGAGTCACCTAGTGCAG,16900 fluorescence intensity (a.u.)
11,TGGGGATGCGGGGTGGCGCGGGAGGAGGGAGAGGACGGAGCGGAGTCACCTAGTGCAG,8670 fluorescence intensity (a.u.)
12,GAACGGTCAAACATGTGTTAAAAAGTCAACGGTGTTAAACCGGAGTCACCTAGTGCAG,9470 fluorescence intensity (a.u.)
13,CGGTGTACTACTTTTATATATGCAAACCTTTATTGCCTGACGGAGTCACCTAGTGCAG,10300 fluorescence intensity (a.u.)
14,CGTTTTTGCTCGGGTGGGCTGGGTTAGGGACTCATCTGCACGGAGTCACCTAGTGCAG,23800 fluorescence intensity (a.u.)
15,GTCGGGTTCGGGTACTGTTGATGCTGATCGAGATGGTCCTCGGAGTCACCTAGTGCAG,8650 fluorescence intensity (a.u.)
16,ACTGTTCGTCTTATTTAAAATTTTTTAAATATTATTTATACGGAGTCACCTAGTGCAG,12300 fluorescence intensity (a.u.)
17,CCTGCTATTGTACCTGCTCTAAGCCAGCTATAACCATATACGGAGTCACCTAGTGCAG,8170 fluorescence intensity (a.u.)
18,AACCGAAATCACTTTGGCAGCATGTTTTCCTCTGTAACCACGGAGTCACCTAGTGCAG,9350 fluorescence intensity (a.u.)
19,TTAGGATACATGGGAATTTTAGTGGGGATAGGATGGGGAACGGAGTCACCTAGTGCAG,8520 fluorescence intensity (a.u.)
20,ATTGTTTTTTTTCTTTCTTTTTGCAAATCTCGCTTCGCTTCGGAGTCACCTAGTGCAG,8540 fluorescence intensity (a.u.)
21,TCATCTCACGCTGTTGACTTTCTCTTTTTTTTTCGGGGAGCGGAGTCACCTAGTGCAG,18000 fluorescence intensity (a.u.)
